Source: PubChem
Compounds with a hit are over-represented: about 2.6% of the library has one in this group of screens.
OPRK1 antag MB = antagonists of human kappa opioid receptor OPRK1, Maybridge library | inhibition, % at 9 µM | AID 652031 | OPRK1 cells, antagonist mode, fluorescence readout | 16,000 compounds, 0.4% hits | P41145; in the data active means inhibition above about 50%
rat GALR2 ag = GALR2 (rat) receptor agonism | cell-based GALR2 agonist screen | activation, % at 10 µM | 16,000 compounds, 0.5% hits; in the data active means activation above about 15%
Target sequence (O08726 whole entry, looked up): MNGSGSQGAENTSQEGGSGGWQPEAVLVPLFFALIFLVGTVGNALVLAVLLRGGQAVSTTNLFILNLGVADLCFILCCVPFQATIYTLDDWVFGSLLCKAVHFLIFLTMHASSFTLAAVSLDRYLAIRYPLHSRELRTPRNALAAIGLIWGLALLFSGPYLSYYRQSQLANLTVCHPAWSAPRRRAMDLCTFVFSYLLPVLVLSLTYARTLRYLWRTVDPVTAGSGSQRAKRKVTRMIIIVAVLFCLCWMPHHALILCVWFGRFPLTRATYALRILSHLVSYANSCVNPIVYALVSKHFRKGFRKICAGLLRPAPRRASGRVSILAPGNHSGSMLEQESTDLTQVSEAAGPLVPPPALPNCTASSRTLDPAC
TLR4 MyD88 blk = inhibitors of human TLR4-MyD88 binding | O00206 | Cell-based TLR4-MyD88 binding inhibition assay | inhibition, % at 10 µM | 16,000 compounds, 0.06% hits; in the data active means inhibition above about 45%
S1P1 agonist = S1P1 (human) receptor agonism; S1P1 agonist cell-based reporter assay; activation, % at 4.5 µM; 16,000 compounds, 1.5% hits; AID 1044; in the data active means activation above about 80%
Of the large screens only hits and unclear results are named; the others gave an inactive call.

O=C(N/C(=C\c1ccc(-c2ccc([N+](=O)[O-])cc2)o1)c1nc2ccccc2[nH]1)c1ccccc1	OPRK1 antag MB 112.8, TLR4 MyD88 blk 49.9
O=[N+]([O-])c1ccc(-c2ccc(/C=N/Nc3ccccc3)o2)cc1	OPRK1 antag MB 81.4, S1P1 agonist 82.1
O=[N+]([O-])c1ccc(Oc2ccc(C(F)(F)F)cc2[N+](=O)[O-])c(C2SCCS2)c1	none
Cc1nc(C(=O)NCC(=O)c2cccc(Cl)c2)c(C(F)(F)F)o1	S1P1 agonist 91.6
Cc1nnsc1C(=O)Nc1ccc(-n2nc(C(F)(F)F)cc2C(F)(F)F)cc1	S1P1 agonist 98.7 (no result: TLR4 MyD88 blk)
CCOC(=O)/C(C#N)=C/Nc1ccccc1Oc1ccc(Cl)cc1Cl	none
Cc1ccc(COc2ncnc3cc(Cl)ccc23)cc1	rat GALR2 ag 45.9 (no result: TLR4 MyD88 blk)
Cc1noc(C)c1S(=O)(=O)N(Cc1ccccc1)C(C)C	rat GALR2 ag 47.0
C=CCNC(=S)NNC(=O)CSc1ccccc1[N+](=O)[O-]	none
O=C(O)CSCC(=O)Nc1cccc2c1CCCC2	rat GALR2 ag 24.4
C=CCNC(=S)NNC(=O)c1oc2nc(-c3ccc(Cl)cc3)cc(-c3ccccc3)c2c1N	OPRK1 antag MB 66.2
N#CCC(=O)NCCc1ccccn1	none
COC(=O)c1scc(C)c1NC(=O)CN1CCCCC1	none
O=C(CSc1ccccn1)Nc1ccccc1Sc1nccc(C(F)(F)F)n1	S1P1 agonist 83.7
CNC(=S)NN(C)c1cccc(F)c1C#N	none
N#Cc1cccnc1NNC(=O)COCC(=O)O	OPRK1 antag MB 82.8
S=C(NCC1CCCO1)N/N=C/c1ccc(Cl)cc1 (stereo not drawn)	none
Nc1ncnc(SCc2nc(-c3ccc(OC(F)(F)F)cc3)no2)n1	none
O=[N+]([O-])c1cc(C2SCCS2)ccc1SC1CCCCC1	S1P1 agonist 85.9
Clc1ccc(CSc2nnc(-n3cccc3)s2)cc1	S1P1 agonist 80.3
CCOCCOC(NC(=O)OCC)(C(F)(F)F)C(F)(F)F	none
CCOC(=O)c1cn[nH]c1NC(=S)Nc1cccc(C(F)(F)F)c1	OPRK1 antag MB 83.2
Cc1ccccc1-c1oncc1-c1nnnn1-c1ccccc1	none
CCOC(=O)c1cnn(-c2nc(-c3ccccc3)cs2)c1C(F)(F)F	S1P1 agonist 82.3
CCSc1ccc2c3c(cccc13)C(=O)N(Cc1ccccc1)C2=O	rat GALR2 ag 128.0
Cc1nnsc1C(=O)Nc1ccc(-n2nc(C(F)(F)F)cc2-c2cccs2)cc1	none
CN(C)c1ccc(/C=C/c2cc[n+](Cc3ccc(F)cc3)cc2)cc1	TLR4 MyD88 blk 50.7
O=C1/C(=C/c2cccs2)CC/C1=C\c1cccs1	S1P1 agonist 81.2
O=[N+]([O-])c1cc(C(F)(F)F)cc([N+](=O)[O-])c1O/N=C1\CSCc2ccccc21	rat GALR2 ag 40.0
O=[N+]([O-])c1cc(C2SCCS2)ccc1Sc1ccc(Cl)cc1	none
CCOC(=O)c1cn[nH]c1C(F)(F)F	none
O=[N+]([O-])c1ccc(-c2ccc(/C=N/NC(=S)NCC3CCCO3)o2)cc1 (stereo not drawn)	TLR4 MyD88 blk 50.1
Cc1c(C=Nc2ccc([N+](=O)[O-])cc2)sc2ccccc12	none
Cc1nnc(SCc2ccc([N+](=O)[O-])cc2)s1	none
Fc1cccc(Cl)c1-n1cccc1	none
Cc1ccsc1/C=C/C(=O)O/N=C(\N)c1ccc(C(F)(F)F)cc1	S1P1 agonist 100.1 (no result: TLR4 MyD88 blk)
COc1ccc2nonc2c1	rat GALR2 ag 139.0
O=C(Nc1ccccc1)Nc1ccccc1Sc1nccc(C(F)(F)F)n1	none
COc1ccc2nsnc2c1	none
Cc1c(/C=C/C(=O)Nc2nccs2)sc2ccccc12	none
O=S(=O)(Nc1ccc(Cl)cc1)c1ccc(-c2cc(C(F)(F)F)on2)s1	none
Cc1nc(C(F)(F)F)c(C(=O)O/N=C(\N)c2cccc(C(F)(F)F)c2)s1	S1P1 agonist 99.0
O=C(Nc1ccc(OC(F)(F)F)cc1)Nc1cc(-c2ccco2)[nH]n1	none
Cn1nc(C(C)(C)C)cc1C(=O)NCc1ccc2c(c1)OCO2	S1P1 agonist 84.2
Nc1ccc2nonc2c1N	none
O=C(c1cccs1)N1CCc2ccccc2C1	rat GALR2 ag 34.0
O=S(=O)(Nc1ccc2c(c1)OCCO2)c1csc(-c2cc(C(F)(F)F)on2)c1	S1P1 agonist 82.3
CN(C)c1ccc(/C=C/c2ccccc2)cc1	none
O=C1/C(=C\c2ccccn2)SC(=S)N1Cc1ccncc1	none
O=[N+]([O-])c1ccc(-c2ccc(-c3ccc([N+](=O)[O-])cc3)o2)cc1	none
FC(F)(F)Oc1ccc(-c2noc(-c3ccno3)n2)cc1	S1P1 agonist 90.9
N#CCCN(Cc1cccs1)C(=O)Nc1cccc(C(F)(F)F)c1	rat GALR2 ag 41.9
Cc1c(S(=O)(=O)c2ccc(Cl)cc2)csc1C(=O)Nc1ccc(F)cc1F	rat GALR2 ag 21.9
N#Cc1cccnc1NNC(=O)c1nccnc1C(=O)O	none
